# Measured values as given in PubChem BioAssay AID1458 (National Center for Advancing Translational Sciences (NCATS), 2008).
# In all, about 210,000 compounds went through this assay and about 5,900 (2.8%) were called active. Not shown: some 5% with an inconclusive outcome. The sample holds actives, similar compounds and a random draw of the others, so the mix is not that of the screen. Unmarked numbers belong to inactive results. The call rests on the fitted dose curve; in most records, active means well fitted activation curve with a large enough effect; inconclusive means small, poorly fitted or top-dose-only effect; inactive means no such curve, though single readings can be large or run the other way.
# Experiment: qHTS Assay for Enhancers of SMN2 Splice Variant Expression; further: nearly all actives have a fitted effect of over 55% in size; on activity change, positive = activation: % of control where 0% means no effect
# Conditions: HEK293 SMN2-luciferase splicing reporter, luminescence, 30-36 h; series mostly up to 46.1 µM; activity change, positive = activation: at the top concentration
# Outline: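 HEK293 cells carry an SMN2 […]–luciferase reporter in which exon 7 inclusion puts luciferase in frame. Cells were plated 10-12 h before compound addition, then incubated 30-36 h at 37C. ONE-Glo luminescence was read; sodium butyrate at 4.5 mM final served as control.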
# Potency means the concentration at half of the fitted maximal effect.
SMILES,"activity change, positive = activation",Potency
Cc1cc(C)cc(NC(=O)CSc2oc(-c3ccccc3)nc2S(=O)(=O)c2ccc(Cl)cc2)c1,0.788%,–
Cc1ccc2nc(/C(C#N)=C/c3ccc(-c4ccc(C(=O)OC(C)C)cc4)o3)[nH]c2c1,–,11.2 µM (active)
Cc1ccccc1C(=O)N(Cc1ccc(N(C)C)cc1)CC1CCCO1 (configuration not stated),5.65%,–
COc1cccc(C(=O)Nc2nc3ccc(S(C)(=O)=O)cc3s2)c1,18%,–
COc1c(C)cccc1C(=O)Nc1cc(Cl)ccc1N1CCOCC1,11.4%,–
Cc1ccc(NC(=O)CN2C(=O)C(c3ccc(F)cc3)=NC23CCCCCC3)c(C)c1,22.3%,–
O=C(O)c1ccc(NC(=O)c2cccs2)cc1,-2.57%,–
CSc1ccc(NC(=O)Cn2nnnc2-c2ccccc2F)cc1,-1.68%,–
O=S(=O)(c1ccc(C2CCCCC2)cc1)N1CCN(c2ccc(Cl)c(Cl)c2)CC1,-6.14%,–
COc1cc(OC)c(NC(=O)c2c3c(nn2C)-c2ccccc2SC3)cc1Cl,-7.27%,–
O=C(Cn1c(-c2cncs2)nc2ccccc21)NC1CCCC1,-7.74%,–
COC(=O)c1ccc(OC)c(Cn2c(=O)n(Cc3ccccc3)c(=O)c3c2c2cc(OC)ccc2n3C)c1,-3.23%,–
O=C(c1cn(-c2ccccc2)nc1-c1cccnc1)N1CCCCC1,-3.31%,–
Cc1cccc(C(=O)O)c1,-1.62%,–
Cc1ccc(S(=O)(=O)n2nc(-c3ccc(Cl)cc3)nc2NCc2ccccc2)cc1,3.98%,–
CCCCOc1ccc(C(=O)N2CC(=O)Nc3ccc(Br)cc3C2c2ccc(F)cc2)cc1 (configuration not stated),-19%,–
Cc1oc(-c2ccccc2F)nc1CN1CCC(C(=O)NCCc2ccc(Cl)cc2)CC1,8.98%,–
O=C(Nc1ccc(Cl)cn1)Nc1cccs1,13.8%,–
COC(=O)c1ccc(C2C(C(=O)Nc3ccccc3)=C(C)Nc3nc4ccccc4n32)cc1 (configuration not stated),-7.04%,–
O=C(c1cccs1)C1C(c2ccc(Br)cc2)NC(=S)NC1(O)C(F)(F)F (configuration not stated),–,12.6 µM (active)
N/C(=N\OC(=O)c1cc(-c2ccccc2)nc2ccccc12)c1ccncc1,-9.96%,–
Cc1ccc(SCCC(=O)Nc2cc(C)on2)cc1,-16.2%,–
COc1ccc(NC(=O)CSC2=Nc3ccccc3C3=NC(CC(=O)NCc4ccccc4OC)C(=O)N23)cc1Cl (configuration not stated),7.19%,–
CC(=O)c1sc(NC(=O)c2ccc(C)cc2)nc1C,–,5.62 µM (active)
Cc1ccc(C(=O)CSc2nc(-c3ccccc3)nc3c2CCCC3)c(C)c1,2.13%,–
O=C(Nc1ccn(Cc2ccccc2)n1)c1cccc(F)c1,–,2.82 µM (active)

SMILES,"activity change, positive = activation",Potency
O=C(Nc1ccccc1)c1cc2ccccc2[nH]1,–,11.2 µM (active)
CCSc1nnc(-c2cc3c(s2)-c2ccccc2CC3)o1,–,15.8 µM (active)
O=C(NCC12CC3CC(CC(C3)C1)C2)c1cc2nc(-c3ccccc3)cc(C(F)(F)F)n2n1,1.79%,–
COc1ccc(C(=O)Nc2nonc2-c2ccc(OC)c(OC)c2)cc1Cl,-19%,–
CNC(=O)CSc1nnnn1-c1ccc(C)cc1C,-16.8%,–
Cn1nc(-c2ccccc2)c(-c2ccccc2)c(C(=O)Nc2ccc(S(N)(=O)=O)cc2)c1=O,8.83%,–
COc1ccccc1Nc1nc(N)nc(N)c1S(=O)(=O)c1ccccc1,10.2%,–
COC(=O)c1ccc(CSc2ccccc2C)o1,–,8.91 µM (active)
Cc1cccc(-c2noc(-c3ccc(F)cc3)n2)c1,–,11.2 µM (active)
COc1cc(OC)cc(C(=O)Nc2c(C(=O)Nc3ccc(F)cc3)oc3ccccc23)c1,0.56%,–
CCCCOc1ccc(C(=O)Nc2cccc(-c3nc4ccccc4o3)c2C)cc1,-5.83%,–
Cc1ccc(N/C=C/C(=O)c2ccccc2)cc1C,–,2.51 µM (active)
N#Cc1c(NC(=O)C2CC(Cl)=CCC2C(=O)O)sc2c1CCCCC2 (configuration not stated),-0.264%,–
Cc1cc(C)cc(OCC(=O)Nc2ccc(S(=O)(=O)Nc3ccccn3)cc2)c1,-4.75%,–
COc1ccc(Cn2c(=O)n(-c3ccccc3C)c(=O)c3c4c(sc32)CN(C(C)=O)CC4)cc1,8.31%,–
CCOc1ccc(S(=O)(=O)c2cn(Cc3ccccc3)c3ccc(OCC)cc3c2=O)cc1,1.43%,–
C/C(=N/NC(=O)c1ccc(NC(=O)c2ccc(F)cc2)cc1)c1ccccc1,10.8%,–
CCOC(=O)c1c(C)[nH]c(C2=NNC(=NC(C)COC)SC2)c1C (configuration not stated),–,3.16 µM (active)
COc1ccccc1CNC(=O)c1cc(=O)c2ccccc2o1,-23.9%,–
Cc1ccc(-c2noc(CN3CCN(Cc4ccccc4)CC3)n2)cc1,-89.9%,–
CCCCOC(=O)CSc1ncnc2sc3c(c12)CCC(C)C3 (configuration not stated),2.8%,–
O=C(NCC1CCC(C(=O)O)CC1)OCc1ccccc1 (configuration not stated),-2.66%,–
CC(=O)C1C(c2ccc(Cl)cc2)NC(=O)NC1(O)C(F)(F)F (configuration not stated),7.08%,–
CC(=O)c1c(C)[nH]c(C(=O)NCc2ccc(C)cc2)c1C,-0.462%,–
COc1ccccc1CNc1nc2ccc(Cl)cc2n2cnnc12,-0.672%,–
OC(COc1ccc2ccccc2c1)Cn1cncn1 (configuration not stated),10.2%,–
